Compound activity (PubChem BioAssay)
In the library only some 21% were active in any assay of this set; here they are far more common.
CHX counter: Cycloheximide Counterscreen for Small Molecule Inhibitors of Shiga Toxin. AID 2314, 2010. 12% of 300,000 active. max response, %. cell reporter, cycloheximide protein synthesis inhibition counterscreen; in the data active means max response mostly above about 13%, no sharp cut-off; inactive means mostly below about 14%; further: read at 38.3 µM for the half of the compounds with a filed dose; 0% is about no effect
HCV inhibitor: qHTS Assay for Inhibitors of Hepatitis C Virus (HCV); AID 651820, 2012; Huh7.5.1 HCVcc-Cre infection, luciferase reporter, 44 h; 3.4% of 340,000 active; Potency, µM (highest dose often 41.8 µM), for the others: at the top dose activity change, negative = inhibition, actives largely listed as inhibitors; further: potency means the concentration at half of the fitted maximal effect; on the % scale 0 is the no-effect control and ±100 the full control effect
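Infectious HCVcc-Cre (~0.5 moi) was added to cells just after compound, with cells seeded 4 h earlier at 1,000 per well. Luciferase activity after 44 h culture reported infection; substrate was incubated 15 min at room temperature before reading.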
Pf growth 96h: Primary qHTS for delayed death inhibitors of the malarial parasite plastid, 96 hour incubation. P. falciparum luciferase reporter growth, 96 h. Potency, µM (series often up to 28.7 µM), without a hit: at the highest dose activity change, negative = inhibition, usual class: inhibitors. 6.9% of 320,000 active. AID 504834, 2011; further: potency means the concentration at half of the fitted maximal effect; on the % scale 0 is the no-effect control and ±100 the full control effect
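Compounds incubated with erythrocytes infected by luciferase-expressing P. falciparum (2% hematocrit, 0.05% parasitemia final) for 96 hours, 37 C in 5% CO2. Growth inhibition scored as decreased luciferase luminescence.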
Pf growth 48h: Primary qHTS for delayed death inhibitors of the malarial parasite plastid, 48 hour incubation; P. falciparum luciferase growth in erythrocytes, 48 h; Potency, µM (titrated, usually from 28.7 µM), for inactives: at the top dose activity change, negative = inhibition, actives largely listed as inhibitors; 5.9% of 310,000 active; further: potency means the concentration at half of the fitted maximal effect; on the % scale 0 is the no-effect control and ±100 the full control effect
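Parasite viability was followed by luminescence of a genomically integrated firefly luciferase. Cultures held 0.1% parasitemia at 2% hematocrit (final), incubated under 5% CO2 at 37 C.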
Shiga inhibitor: A qHTS for Small Molecule Inhibitors of Shiga Toxin; Vero cells, Shiga toxin protein synthesis inhibition reporter; AID 2315, 2010; 9.2% of 290,000 active; inhibition, % at 38.7 µM; in the data active means inhibition mostly above about 28%, no sharp cut-off; inactive means mostly below about 43%; further: 0% is about no effect
HCMV antiviral: qHTS Assay for inhibitors of the human cytomegalovirus (HCMV); HFF cells, HCMV-luciferase reporter, 72 h; hits give low values; activity change, negative = inhibition, % at 57.5 µM; 4.5% of 410,000 active; AID 1259415, 2018; in the data active means activity change below about -60%; inconclusive means no clear call, values can overlap the other calls; inactive means above about -39%; further: on the % scale 0 is the no-effect control and ±100 the full control effect
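HFF cells seeded 16 h at 37C, treated with compounds, infected with luciferase-reporter HCMV at MOI 1 PFU/cell; luciferase read at 72 h post infection, normalized to buffer-only and Salinomycin controls.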
* hit, by the source's call; u = inconclusive; x = no result shown; + = active, no number. Unless noted, the call rests on the fitted dose curve; in most records, active means well fitted inhibition curve with a large enough effect; inconclusive means small, poorly fitted or top-dose-only effect, or another doubt; inactive means no such curve, though single readings can be large or run the other way.

SMILES	CHX counter	HCV inhibitor	Pf growth 96h	Pf growth 48h	Shiga inhibitor	HCMV antiviral
O=C(Nc1ccc(Cl)cc1)N(Cc1nc2ccccc2c(=O)[nH]1)Cc1cccs1	-1.2	u	3.29µM*	14.7µM*	-1.4	0.9
Cc1n[nH]c(C)c1CCc1nc2c3ccccc3nc(SCC(=O)Nc3ccc(F)cc3)n2n1	x	x	x	x	x	-68.1*
CCc1ccc(NC(=O)Cn2cccc2)cc1	24.6*	-1.1%	u	36.4%	66.2	20.8
CCOC(=O)C1CCN(C(=O)c2ccc(OC3CCN(C(=O)COC)CC3)cc2)CC1	10.7*	7.5%	20.9%	5.7%	28.2	-15.9
COc1cc(Cl)ccc1OCc1cc(C(=O)NCC(C)(C)N2CCOCC2)no1	42.6*	-15.0%	0.4%	-16.4%	49.8*	24.8
O=C1C2C3C=CC(C3)C2C(=O)N1c1ccc(N2CCN(c3ccccn3)CC2)c([N+](=O)[O-])c1 (configuration not stated)	3.4	10µM*	u	0.0%	10.8	-66.0*
CCOc1cccc2c1OC(c1cc(OC)c(OC)c(OC)c1)N1N=C(c3ccc(C)o3)CC21 (configuration not stated)	38.8*	u	-47.0%	-42.5%	21.5	x
O=C(CSc1nc2nc3c(cc2c(=O)n1-c1ccccc1)CCCC3)Nc1cccc2ccccc12	-5.7	u	5.86µM*	5.86µM*	14.4	-31.6
CNC(=O)c1c(NC(=O)C2=COCCO2)sc(C)c1C	x	u	-3.5%	-8.9%	x	-18.3
CCc1ccccc1NC(=O)CN1C(=O)CCSc2ccc(S(=O)(=O)N3CCCC3)cc21	x	x	x	x	x	24.9
Cc1ccc(C)c(NC(=S)NCCN2CCOCC2)c1	x	0.4%	x	x	x	4.9
COC(=O)[C@H]1C[C@@]2(O)CN(S(=O)(=O)c3ccc(C)cc3)C[C@@]2(OC(=O)NC2CC2)C[C@H]1C(=O)OC	x	x	x	x	x	-19.9
CN1CCN(C(=O)c2ccc(Cn3cc(Cl)cn3)o2)CC1	-3.0	5.5%	u	46.8%	14.5	-16.0
CCS(=O)(=O)NCc1ccc2c(c1)cc(C)n2C	-1.9	u	6.57µM*	u	-2.0	-25.2
O=C(COC(=O)c1c(Cl)cccc1Cl)NC1CCCCC1	21.5	u	39.7%	-3.0%	37.8	-33.3
Oc1cnn(-c2ccccc2)c1	15.5*	18.0%	x	48.8%	16.6	23.8
Clc1ccc(OCc2nnc3n2N=C(c2ccc4c(c2)OCCO4)CS3)c(Cl)c1	14.9*	u	18.4%	u	14.6	-18.5
Cc1cccc(OCc2nc(C#N)c(NCCN(C)C)o2)c1	5.2	-10.8%	u	1.8%	-1.8	8.0
COc1cc(/C=N/n2c(-c3ccccc3)n[nH]c2=S)cc(OC)c1OC	-0.5	5.8%	39.3%	-1.2%	-11.1	28.4
CN(C)c1ccc(N=Cc2nc(-c3ccccc3)oc2OC(=O)c2cccc(Br)c2)cc1	40.0*	-14.4%	385.4%	320.2%	+	12.4
COc1ccc(CCNC(=O)Cc2c(C)c3cc4c(C(C)(C)C)coc4c(C)c3oc2=O)cc1OC	x	x	x	x	x	15.3
CC(C)(C)OC(=O)N1CCC(Cc2cc(-c3ccc(Cl)cc3)no2)(C(=O)O)CC1	-0.8	13.4%	30.1%	31.0%	-3.3	-7.3
O=C(NC1CC(=O)N(c2ccc3c(c2)OCCO3)C1)c1c(F)cccc1Cl (configuration not stated)	-2.5	x	x	x	-9.5	-9.6
O=C(Nc1ccc2c(c1)OCO2)N1CCN(c2ccc(F)cc2)CC1	18.6*	-21.8%	-4.0%	9.0%	46.3	-19.4
CC(=O)/C(=N/Nc1ccc(Br)cc1)N1CCCc2ccccc21	6.0	u	1.7%	15.9%	-5.2	-25.0
SMILES	CHX counter	HCV inhibitor	Pf growth 96h	Pf growth 48h	Shiga inhibitor	HCMV antiviral
Cc1ccccc1C(=O)N1CCN(c2ccc([N+](=O)[O-])c(NCc3ccco3)c2)CC1	-1.4	12.6µM*	u	13.1µM*	2.9	-27.5
COCC1CCCCN1C(=O)c1ccc2nc(Cc3ccc(OC)c(OC)c3)oc2c1 (configuration not stated)	12.3*	u	8.5%	u	17.8	-21.7
Cc1cc(C)cc(NC(=O)Cn2c(=O)n(C(C)C)c(=O)c3oc4ccccc4c32)c1	x	x	x	x	x	-16.7
CCSc1oc(-c2ccc(F)cc2)nc1S(=O)(=O)c1ccc(C)cc1	x	x	x	x	x	-65.3*
Cc1onc(-c2ccccc2Cl)c1C(=O)Nc1ccc(Cl)cn1	10.5*	3.2%	0.9%	-6.6%	12.5	28.5
CC(=O)c1ccc(N2CCN(S(=O)(=O)c3ccc4c(c3)CC(C)N4C(=O)C3CC3)CC2)cc1 (configuration not stated)	-1.3	3.55µM*	u	7.38µM*	-4.0	-14.2
CCOC(=O)N1CCN(C(=O)c2ccc(-n3c(C)ccc3C)cc2)CC1	-0.8	-4.9%	10.4µM*	u	-17.3	28.3
CCn1c(SCC(=O)NCc2ccccc2)nc2nc3c(cc2c1=O)CCCC3	-3.7	-11.5%	u	-19.7%	-8.8	-0.4
O=C(Nc1ccc(Cl)cc1)N1CCc2ccccc2C1	-1.9	-21.2%	-8.0%	u	-12.9	70.3
Cc1cc(=O)c2c(o1)C(=O)c1occc1C2=O	x	0.4%	x	x	x	74.4
Cc1ccc(-c2noc(CNC(=O)c3ccccc3)n2)cc1	x	x	x	x	x	-0.5
O=C(c1ccco1)N1CCN(C(=O)c2cc(-c3ccccc3)nc3ccccc23)CC1	19.4*	-3.5%	87.4%	-17.9%	12.9	69.1
Cc1cc(/C=C(/C#N)c2nc3ccccc3[nH]2)c(C)n1-c1cccc([N+](=O)[O-])c1	32.4*	u	2.33µM*	x	37.3*	-10.8
COC(=O)[C@H]1C[C@@H](c2ccccc2)[C@H](C)C1(C)C	x	-1.4%	17.7%	u	x	4.8
COc1ccc(Cl)cc1NC(=O)CCC(=O)N1CCOc2ccccc21	x	x	x	x	x	-21.5
CCOc1ccc2ncc(S(=O)(=O)c3ccccc3)c(N3CCN(c4ccc(OC)cc4)CC3)c2c1	-4.5	u	2.94µM*	8.28µM*	-1.0	5.3
CC(NC(=O)C1CCC(CNS(=O)(=O)c2ccccc2)CC1)c1ccccc1 (configuration not stated)	-4.4	-0.4%	18.1%	-3.3%	-14.6	102.1
Cc1nc2cc(C(F)(F)F)ccc2n1C1CCN(Cc2nnnn2CCc2ccccc2)CC1	-3.1	-13.3%	-0.5%	13.1µM*	14.1	-34.9
Cc1nc2ccc(NC(=O)N3CCSCC3)cc2s1	18.0*	4.1%	u	u	75.8	10.8
CCOC(=O)c1c(S(=O)(=O)N2CCCC(C(=O)N3CCN(c4cc(C)ccc4C)CC3)C2)c(C)n(C)c1C (configuration not stated)	x	x	x	x	x	15.8
CNC(=O)CS(=O)(=O)CC(=O)Nc1cc(OC(C)C)c(Cl)cc1Cl	-1.1	-21.8%	-24.7%	-1.8%	2.8	-5.7
Cc1ccccc1-c1nc(S(=O)(=O)c2ccccc2)c(N2CCCC2)o1	x	u	x	x	x	-12.9
CCO[C@H]1OC(C(=O)NC2CC2)=C[C@@H](c2c[nH]c3ccccc23)[C@@H]1CCCO	-1.8	25.4%	16.0%	49.9%	-5.8	2.3
Cn1nccc1C(=O)Oc1cccc(/C=N/NC(=O)c2ccccc2O)c1	18.1	-23.5%	36.7%	9.5%	32.6*	-30.9
CO/N=C/C(c1ccc(Cl)nc1)S(=O)(=O)c1ccccc1 (configuration not stated)	-3.9	12.5%	-2.6%	-15.5%	-9.7	64.2
